Source: the supplement of paper PMC8047044

These compounds were tested on Neuro-2a (assay: neurite formation score, plate-normalized to DMSO control mean 5.04 (score (0-8 scale)); higher = more or longer neurites). Settings: 0.1 µM.
Procedure: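 Neuro-2a mouse neuroblastoma cells in PLL-coated 96-well plates were pre-treated for 1 h in DMEM(+) with each kinase inhibitor at 0.1 µM, then switched to serum-free DMEM(-) with inhibitor to induce neurite outgrowth and fixed about 2-3 h later. Three blinded observers scored neurite formation from 0 (no neurites) to 8 (long neurites on almost all cells).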

Q: `CC(C)(C)c1cc(C=C(C#N)C#N)cc(Br)c1O` was tested. Which neurite formation score did it give?
A: Its neurite formation score is 5.04.

Q: For `COc1cc([C@@H]2c3cc4c(cc3[C@H](O)[C@H]3COC(=O)[C@@H]23)OCO4)cc(OC)c1OC`, which neurite formation score is on record?
A: Its neurite formation score is 2.38.

Q: How did the neurite formation score turn out when `O=c1[nH]c2ccc(Cl)cc2c(N[C@@H]2CN3CCC2CC3)c1-c1nc2ccccc2[nH]1` was run?
A: The neurite formation score was 4.92.

Q: How did the neurite formation score turn out when `CCN1CCN(C(=O)Cc2ccc(Nc3ncc(F)c(Nc4ccc(C(=O)Nc5ccccc5Cl)cc4)n3)cc2)CC1` [Aurora A Inhibitor I] was run?
A: Its neurite formation score is 4.92.

Q: With `COc1ccc(N(C(=O)Oc2c(C)cccc2C)c2ccnc(Nc3ccc(N4CCN(C)CC4)cc3)n2)c(OC)c1` as the compound, how does the neurite formation score read?
A: The neurite formation score was 5.08.

Q: With `N#CC(C#N)=Cc1ccc(O)c(O)c1` as the compound, how does the neurite formation score read?
A: The neurite formation score was 5.38.

Q: With `COc1ccc2c(c[n+](C)c3c4cc5c(cc4ccc23)OCO5)c1OC` [Chelerythrine Chloride] as the compound, how does the neurite formation score read?
A: The neurite formation score was 4.04.

Q: `Cn1cc(C2=C(c3cn(C4CCN(Cc5ccccn5)CC4)c4ccccc34)C(=O)NC2=O)c2ccccc21` was tested. Which neurite formation score did it give?
A: Its neurite formation score is 2.38.

Q: Which neurite formation score does the source give for `Cc1ccccc1-n1c(Cn2cnc3c(N)ncnc32)nc2cccc(C)c2c1=O` here?
A: The neurite formation score was 4.75.

Q: For `O=c1[nH]c2ccccc2n1C1CCN(Cc2ccc(-c3[nH]c4cc5ncnc5cc4nc3-c3ccccc3)cc2)CC1` [AKT inhibitor VIII], which neurite formation score is on record?
A: Its neurite formation score is 3.38.

Q: For `CC(C)(C)c1cc(C=C(C#N)C#N)cc(C(C)(C)C)c1O` [Tyrphostin 9], which neurite formation score is on record?
A: The neurite formation score was 4.92.

Q: `COC[C@H]1OC(=O)c2coc3c2[C@@]1(C)C1=C(C3=O)[C@@H]2CCC(=O)[C@@]2(C)C[C@H]1OC(C)=O` [Wortmannin] was tested. Which neurite formation score did it give?
A: Its neurite formation score is 4.58.
